Keap1-Nrf2 PPI = inhibitors of human Keap1-Nrf2 protein-protein interaction | actives 0.15% (n = 340,000) | Q14145 | Keap1 Kelch-Nrf2 peptide fluorescence polarization, 1536-well | inhibition, % at 9.4 µM | AID 504523; in the data active = inhibition above about 12%;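 note: human Keap1 Kelch domain with fluorescein labeled Nrf2 9mer peptide probe; 0% = neutral control wells and 100% = peptide positive control; higher means more block of Keap1 binding to Nrf2 peptide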
Target sequence (Q14145 whole entry, looked up, the tested form may be a part): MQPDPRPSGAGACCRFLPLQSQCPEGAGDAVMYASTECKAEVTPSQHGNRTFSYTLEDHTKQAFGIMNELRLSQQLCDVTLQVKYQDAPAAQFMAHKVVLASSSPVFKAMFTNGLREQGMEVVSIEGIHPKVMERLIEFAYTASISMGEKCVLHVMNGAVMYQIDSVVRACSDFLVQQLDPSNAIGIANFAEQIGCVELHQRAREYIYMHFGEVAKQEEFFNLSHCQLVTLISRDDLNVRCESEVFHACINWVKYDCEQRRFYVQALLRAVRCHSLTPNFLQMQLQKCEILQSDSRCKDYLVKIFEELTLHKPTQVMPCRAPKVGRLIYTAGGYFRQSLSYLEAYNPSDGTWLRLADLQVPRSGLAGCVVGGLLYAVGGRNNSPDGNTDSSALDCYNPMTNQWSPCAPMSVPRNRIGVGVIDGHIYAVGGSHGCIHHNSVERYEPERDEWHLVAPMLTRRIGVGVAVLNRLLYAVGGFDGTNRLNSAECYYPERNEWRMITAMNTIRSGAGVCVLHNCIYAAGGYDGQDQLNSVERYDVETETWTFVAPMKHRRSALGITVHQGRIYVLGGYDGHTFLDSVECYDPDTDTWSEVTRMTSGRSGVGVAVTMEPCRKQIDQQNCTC
LANA DNA inh = blocks KSHV LANA C-terminal domain binding to DNA; MBP-C-LANA/FAM-LBS DNA binding, fluorescence polarization; inhibition, % at 9 µM; actives 0.078% (n = 340,000);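 active = highest replicate inhibition at or above 60% at 9 µM, even if other replicates fall short; inactive = all replicates below 60% inhibition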;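 note: 0% = neutral control wells and 100% = 4 µM acridine orange control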
LANA-H2A inh = blocks KSHV LANA binding to histone H2A/H2B; cell-free LANA-H2A/H2B peptide, fluorescence polarization; inhibition, % (no concentration beside the values); actives 0.6% (n = 320,000); in the data active = inhibition mostly above about 10%, no sharp cut-off; inactive = mostly below about 6.7%
cardiac RTF act = cardiac RTF calcium sensitization; AID 493008; activation, % at 7.2 µM; actives 0.24% (n = 340,000); IANBD-labeled TnC RTF fluorescence at EC20 calcium; 0% EC20 calcium, 100% full calcium; P19429+P45379;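 active = activation above the mean over all tested compounds plus 3 SD, cut at about 30% in these data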;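 note: rise in fluorescence read as greater calcium sensitivity of cardiac thin filaments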
RTF Ca sens inh = cardiac RTF calcium desensitization; P19429+P45379; IANBD-labeled cardiac RTF, Ca2+ fluorescence; inhibition, % at 7.15 µM; actives 0.12% (n = 340,000); AID 493244;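 active = inhibition above the mean inhibition of all tested compounds plus 3 SD, cut at about 17% in these data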;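 note: assay run at fixed EC70 calcium of 1.6 mM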
Active calls of the source: *; i = inactive; nt = no result shown; + = active, no number. Most compounds without a hit are left out; they make up all but 0.98% or so of the library.

SMILES	Keap1-Nrf2 PPI	LANA DNA inh	LANA-H2A inh	cardiac RTF act	RTF Ca sens inh
CC(NC(=O)c1cc(COc2c(F)cccc2F)on1)c1cnn(-c2ccccc2)c1 (configuration not stated)	-2	1	47*	-1	-2
O=C1CCC(=O)c2ccc3c4c(ccc1c24)CC3	-4	1	nt	-2	0
O=S(=O)(c1ccc(F)cc1)c1nc(-c2ccccc2F)oc1N1CCCCC1	-11	2	4	-4	-6
Nc1nc(=O)n(C2CCCCO2)cc1Br (configuration not stated)	3	1	nt	7	-6
Cc1ccc(SCCCCN2CCNCC2)cc1	-5	0	18*	1	3
COc1ccc(CCc2ccc3cc(OC)ccc3n2)cc1	6	-3	nt	-7	3
COc1ccc(OC)c(CN2CCN(Cc3cccc4ccccc34)CC2)c1	-2	0	2	5	-12
COc1ccc(-n2nc3c(N4CCC(C(=O)N5CCCCCC5)CC4)nnc(C)c3c2C)cc1	-7	-2	-4	4	2
CCCCC(CC)C(=O)Nc1cc(C(=O)NCCC)ccc1N1CCC2(CC1)CC(c1cccc(Br)c1)=NO2 (configuration not stated)	1	1	0	12	-6
CCOC(=O)C1(Cc2ccccc2)CCN(Cc2cn(CC(=O)OC)c3ccccc23)CC1	-6	1	-3	8	-6
NC(=O)COc1ccc(C2c3c(oc4ccccc4c3=O)C(=O)N2CC2CCCO2)cc1 (configuration not stated)	-2	-2	197*	-7	-3
Cc1ccc(N2C(=O)[C@@H]3C(C(=O)CN4C(=O)c5ccccc5C4=O)=NN[C@@H]3C2=O)c(C)c1	nt	nt	24*	nt	nt
COc1ccc(/C=C2\SC(=O)N(CCC(=O)N3CCN(C)CC3)C2=O)cc1	-5	0	2	54*	-3
Cn1c(=O)c(Nc2ccc(O)cc2)c2c3c(cccc31)C(=O)c1ccccc1-2	5	-1	5	50*	-56
Fc1ccccc1N1CCN(C(c2ccccn2)c2nnnn2C2CCCCC2)CC1 (configuration not stated)	-3	-1	12*	0	-5
CN(C)CCCOc1ccc(Cl)cc1Br	-5	-1	1	-6	5
CCC1(OC(=O)CN(C)C)C(=O)OCc2c1cc1n(c2=O)Cc2cc3c(N)cccc3nc2-1 (configuration not stated)	-1	1	nt	0	-7
COc1cccc(NC(=O)CN(C)C(=O)C23CC4CC(CC(Cl)(C4)C2)C3)c1	1	0	42*	-4	-2
Cc1cc(C)c(C)c(S(=O)(=O)N2CCN(C(=O)C3CSC4(C)CCC(=O)N34)CC2)c1C (configuration not stated)	0	0	0	-4	-22
N#CCCn1cnc2c(=S)nc[nH]c21	1	2	9.9*	1	-4
COc1ccc(NS(=O)(=O)c2ccc3c(c2)NC(=O)CC(=O)N3)cc1OC	3	1	1	-2	-4
COc1ccc(CN(C)S(=O)(=O)c2ccc3c(c2)OCCO3)cc1	0	0	-5	-5	0
Cc1ccc(S(=O)(=O)NC(C(=O)OCC(=O)NC2CCS(=O)(=O)C2)C(C)C)cc1 (configuration not stated)	-5	-1	-5	2	-9
Cc1ccc(/C=C2\SC(=O)N(CCC(=O)N3CCN(C)CC3)C2=O)cc1	-3	-3	2	-12	9
CN(C)S(=O)(=O)c1ccc(C(=O)OCC2COC(C)(C)O2)cc1 (configuration not stated)	-2	0	1	-4	-3
SMILES	Keap1-Nrf2 PPI	LANA DNA inh	LANA-H2A inh	cardiac RTF act	RTF Ca sens inh
COc1ccc(NC(C)=O)cc1S(=O)(=O)NCCc1ccccn1	-1	-1	30*	-3	-1
CC12CC3CC(C)(C1)CC(C(=O)N1CCN(C(=O)C4CCCO4)CC1)(C3)C2 (configuration not stated)	3	3	-2	4	-10
CC(NCC(=O)Nc1ccccc1C(=O)NC1CC1)c1ccc(S(N)(=O)=O)cc1 (configuration not stated)	-2	-2	+	1	1
Cn1c(-c2ccc(C=O)s2)nc2c3ccccc3c3ccccc3c21	-3	16	9	81*	-14
O=c1ccc2cc3c([nH]c4ccc(Br)cc43)oc-2c1O	55*	10	-1	-32	24*
O=C(O)c1ccc(N=Nc2c(O)[nH]c3ccc(Br)cc23)cc1	-5	1	4	-3	0
CC(=O)Nc1ccc(OCC(=O)c2cc(C)ccc2C)cc1	3	-1	19*	1	-5
COc1cc(/C=C/c2sc3ccccc3[n+]2CCCS(=O)(=O)[O-])ccc1O	-122	-33	-38	68*	-85
COc1ccccc1/C=C/C=C1\Oc2c(ccc(O)c2CN(C)C)C1=O	-41	11	-27	107*	-147
Cc1cc([N+](=O)[O-])nn1CCC(=O)NC1CCCCCC1	-2	-1	2	1	-6
CCCN(CC(=O)Nc1ccccc1OC)C(=O)CCNC(=O)c1ccccc1OC	-4	1	41*	0	0
NC(=O)NC(CC(=O)NNC(=O)c1ccccn1)c1ccccc1Cl (configuration not stated)	-4	4	-3	3	-4
CCC(=O)N1N=C(c2ccc(NS(=O)(=O)c3ccccc3)cc2)CC1c1ccco1 (configuration not stated)	-4	1	3	-1	-2
CC(=O)Nc1cccc(C(=O)/C=C/c2ccc(N(C)C)cc2)c1	-37	6	-3	73*	-81
O=C(Nc1ccccc1)c1ccc(NCCc2ccccc2)c([N+](=O)[O-])c1	4	-2	-5	96*	-5
CCC[N+](CC#CCO)(CC#Cc1ccccc1)CCC	-2	-3	0	6	-11
Cc1noc(C)c1C(=O)N1CCCC(Nc2ccc(C(C)C)cc2)C1 (configuration not stated)	4	1	21*	1	-3
COc1ccc(CNC2CCCc3ccccc32)cc1OC (configuration not stated)	-5	1	31*	10	-17
O=C1c2cccc3c(O)ccc(c23)C(=O)N1Cc1ccccc1	7	92*	5	957*	i
CC(=O)Nc1ccc(NC(=O)Nc2ccc(C)cc2C)cc1	-6	0	15*	4	-4
COc1ccc(N2C(=O)C(Cl)=C(Nc3ccc(OC)cc3OC)C2=O)cc1	-1	-4	4	6	-5
O=C(/C=C/c1cccc(Cl)c1)OCc1cn2cc(Cl)ccc2n1	2	0	0	1	-4
CC(C)(C)C(=O)/C=c1\s/c(=C\c2ccc(-c3ccc([N+](=O)[O-])cc3)o2)c(=O)n1CC(=O)NC(N)=O	-12	1	-2	54*	-91
CC(C)C[C@H](NC(=O)C1CC(=O)N(c2ccc3c(c2)OCCO3)C1)C(=O)N1CCCCC1 (some centres not stated)	-2	-1	-2	-7	-2

Assay outcomes from PubChem.
